Data on 19 molecules can be found in PubChem BioAssay.

As usually defined, the inhibition is the change of the read-out against control, counted positive when it falls.

Experiment [1] is described as follows: antimalarial activity against Dd2 strain (AID 2302;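 active = growth inhibition above 50% at the single 2 µM test dose, taken to imply half-maximal potency below 2 µM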;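 also: 0% = DMSO untreated growth and 100% = chloroquine plus artemisinin killed control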). The settings on record: P. falciparum Dd2 in RBCs, LDH growth readout, 72 h; at 2 µM; hits give high values.
Experiment [2] can be described thus: HepG2 cytotoxicity, primary screen, cytotoxicity control for P. falciparum antimalarial project, cell-based, ATP luminescence (AID 2303;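 active = inhibition above 50%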;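 also: 0% = DMSO wells and 100% = digitonin-killed cells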). The settings on record: HepG2 viability, 24-48 h, at 10 µM, hits give high values.
For experiment [3], the target named is L-lactate dehydrogenase (Plasmodium falciparum (isolate CDC / Honduras)) (UniProt Q27743). As to the kind of experiment: PfLDH activity inhibition – cell lysate, 3D7 strain, counter-screen for P. falciparum growth inhibition project (AID 2304).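 Also: 0% = vehicle and 100% = reference inhibitor.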 The settings on record: P. falciparum 3D7 crude extract, LDH APAD/NBT absorbance; at 2 µM; hits give high values.
The nature of experiment [4]: inhibition of 3D7 malaria parasite growth – strain 3D7 (AID 2306).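 Also: 0% = DMSO wells and 100% = chloroquine plus artemisinin control wells.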 To be noted: P. falciparum 3D7 erythrocytic growth, LDH absorbance, 72 h; at 2 µM; hits give high values.
Experiment [5] deals with Calcium-dependent protein kinase 1 (Plasmodium falciparum (isolate 3D7)) (UniProt P62344). Kind of experiment: PfCDPK1 kinase inhibitors, biochemical, TCAMS library (AID 1159585; cut-off not given, nearly all actives have IC50 up to about 0.98 µM;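 also: inhibitors leave more ATP so luminescence rises with inhibition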). The settings on record: recombinant PfCDPK1, Kinase-Glo ATP depletion luminescence.
Experiment [6] concerns the target Plasmodium falciparum protein kinase 6 (PK6, PF3D7_1337100) (UniProt Q8IDW1). Kind of experiment: PfPK6 kinase inhibitors, biochemical, TCAMS library (AID 1159586). The settings on record: recombinant PfPK6, Kinase-Glo ATP depletion luminescence. Background: Kinase-Glo measures the ATP left after a reaction by luminescence.
Experiment [7] concerns the target Protein kinase 7 (PK7), Plasmodium falciparum 3D7 (PF3D7_0213400) (UniProt Q7YTF7). As to the kind of experiment: inhibition of Plasmodium PK7 catalytic activity – biochemical, TCAMS antimalarial set, Kinase-Glo luminescence (AID 1159587). To be noted: recombinant PfPK7, Kinase-Glo ATP depletion luminescence.
Experiment [8] concerns the target Calcium-dependent protein kinase 4 (Plasmodium falciparum (isolate 3D7)) (UniProt Q8IBS5). Kind of experiment: PfCDPK4 kinase inhibitors, biochemical, TCAMS library (AID 1159588; cut-off not given, nearly all actives have IC50 up to about 0.91 µM). The settings on record: recombinant PfCDPK4, Kinase-Glo ATP depletion luminescence.

Structures are written as SMILES. A number with no mark means an inactive call. For some assays here: Results with a measured potency or affinity are listed apart. Active and inactive are the calls of the source. Unless noted, no rule for the calls is given here.

Chain of Plasmodium falciparum protein kinase 6 (PK6, PF3D7_1337100) (Q8IDW1 1-305): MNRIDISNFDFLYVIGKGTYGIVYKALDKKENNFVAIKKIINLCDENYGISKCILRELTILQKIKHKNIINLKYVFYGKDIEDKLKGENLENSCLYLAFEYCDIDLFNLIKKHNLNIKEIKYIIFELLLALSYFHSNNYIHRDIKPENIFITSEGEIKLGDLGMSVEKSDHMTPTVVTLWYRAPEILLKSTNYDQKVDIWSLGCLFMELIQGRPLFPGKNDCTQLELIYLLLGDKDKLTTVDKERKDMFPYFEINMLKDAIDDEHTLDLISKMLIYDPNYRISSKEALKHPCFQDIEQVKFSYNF
Chain of Calcium-dependent protein kinase 1 (Plasmodium falciparum (isolate 3D7)) (P62344 whole entry, looked up): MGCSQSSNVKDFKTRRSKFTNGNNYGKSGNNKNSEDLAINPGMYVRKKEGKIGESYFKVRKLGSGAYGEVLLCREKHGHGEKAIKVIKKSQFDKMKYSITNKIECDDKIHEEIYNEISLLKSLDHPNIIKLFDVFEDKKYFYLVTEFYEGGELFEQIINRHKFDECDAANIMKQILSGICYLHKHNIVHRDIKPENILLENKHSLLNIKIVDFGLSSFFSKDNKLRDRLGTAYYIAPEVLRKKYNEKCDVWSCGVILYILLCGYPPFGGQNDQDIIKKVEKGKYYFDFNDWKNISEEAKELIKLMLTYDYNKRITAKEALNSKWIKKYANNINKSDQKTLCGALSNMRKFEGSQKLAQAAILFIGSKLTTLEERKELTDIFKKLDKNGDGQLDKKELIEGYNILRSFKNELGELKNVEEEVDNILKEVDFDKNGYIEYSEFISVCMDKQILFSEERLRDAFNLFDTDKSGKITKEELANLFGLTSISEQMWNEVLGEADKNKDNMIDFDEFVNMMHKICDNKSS
Chain of Calcium-dependent protein kinase 4 (Plasmodium falciparum (isolate 3D7)) (Q8IBS5 whole entry, looked up): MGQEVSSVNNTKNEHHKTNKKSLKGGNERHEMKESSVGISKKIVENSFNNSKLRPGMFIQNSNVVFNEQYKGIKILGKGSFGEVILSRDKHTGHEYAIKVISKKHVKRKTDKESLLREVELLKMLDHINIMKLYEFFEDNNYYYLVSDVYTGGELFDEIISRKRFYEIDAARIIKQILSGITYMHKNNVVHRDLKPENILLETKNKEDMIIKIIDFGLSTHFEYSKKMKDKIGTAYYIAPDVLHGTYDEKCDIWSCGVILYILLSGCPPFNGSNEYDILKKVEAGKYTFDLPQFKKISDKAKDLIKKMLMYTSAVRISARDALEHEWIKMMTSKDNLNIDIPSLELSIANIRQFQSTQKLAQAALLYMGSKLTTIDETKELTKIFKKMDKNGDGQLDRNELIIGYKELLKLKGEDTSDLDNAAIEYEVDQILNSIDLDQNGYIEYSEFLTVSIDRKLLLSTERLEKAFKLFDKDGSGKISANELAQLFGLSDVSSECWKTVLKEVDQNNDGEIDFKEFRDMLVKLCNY
Chain of L-lactate dehydrogenase (Plasmodium falciparum (isolate CDC / Honduras)) (Q27743 whole entry, looked up): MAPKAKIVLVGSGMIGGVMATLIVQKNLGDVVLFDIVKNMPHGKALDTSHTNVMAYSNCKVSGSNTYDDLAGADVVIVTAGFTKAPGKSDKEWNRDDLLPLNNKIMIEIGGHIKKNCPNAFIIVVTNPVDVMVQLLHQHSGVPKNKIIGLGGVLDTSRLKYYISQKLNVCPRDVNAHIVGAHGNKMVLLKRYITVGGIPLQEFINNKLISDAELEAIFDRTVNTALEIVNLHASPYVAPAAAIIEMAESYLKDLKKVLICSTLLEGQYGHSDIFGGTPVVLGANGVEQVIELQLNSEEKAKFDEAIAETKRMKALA
Chain of Protein kinase 7 (PK7), Plasmodium falciparum 3D7 (PF3D7_0213400) (Q7YTF7 1-343): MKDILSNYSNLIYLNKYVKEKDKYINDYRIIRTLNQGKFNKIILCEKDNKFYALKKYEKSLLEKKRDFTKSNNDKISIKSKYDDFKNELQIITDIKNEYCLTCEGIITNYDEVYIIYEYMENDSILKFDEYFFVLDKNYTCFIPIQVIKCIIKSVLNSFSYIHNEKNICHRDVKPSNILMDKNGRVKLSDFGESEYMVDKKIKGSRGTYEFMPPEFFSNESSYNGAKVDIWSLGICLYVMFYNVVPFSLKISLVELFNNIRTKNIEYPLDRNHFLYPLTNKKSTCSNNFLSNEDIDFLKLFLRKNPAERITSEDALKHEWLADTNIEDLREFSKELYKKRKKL

In the case of `CN(C)CCOc1cc(NC(=O)Nc2ccc(Oc3ccccc3)cc2)ccc1I`, the results for the growth inhibition in experiment [1] and in experiment [4] were 4% and 89% (active), respectively. Moreover, the inhibition in experiment [2] was 13%; in experiment [3] it was 4%. Further, the outcome in experiment [5], in experiment [6], in experiment [7] and in experiment [8] was inactive.
For the molecule `COc1ccc2nccc([C@@H](O)CN3CCC(NC(=O)c4ccc(OC)c(N)c4)CC3)c2c1`, the growth inhibition was 0% in experiment [1] and 93% (active) in experiment [4]. Further, the values for the inhibition in experiment [2] and in experiment [3] were 9% and -3%, respectively. Further, the outcome in experiment [5], in experiment [6], in experiment [7] and in experiment [8] was inactive.
As for `CCc1c[nH]c2c(N3CCCCC3=O)cc(C(=O)N[C@@H](Cc3ccccc3)[C@H](O)CNCc3cccc(OC)c3)cc12`, the growth inhibition is 99% (active) in experiment [1] and 101% (active) in experiment [4]. In addition, the inhibition in experiment [2] is 8%; in experiment [3], -1%. The result in experiment [5], in experiment [6], in experiment [7] and in experiment [8] was inactive.
`CC(C)Nc1cc(C(=O)N[C@@H](Cc2ccccc2)[C@H](O)CNCc2cccc(C(F)(F)F)c2)c(F)c(N2CCCCS2(=O)=O)c1`: the growth inhibition in experiment [1] was 78% (active); in experiment [4] it was 93% (active). Further, the values for the inhibition in experiment [2] and in experiment [3] were -5% and -2%, respectively. Also, the result in experiment [5], in experiment [6], in experiment [7] and in experiment [8] was inactive.
With `CCN(CCN(C)C)Cc1ccc(-c2ccc(NS(=O)(=O)c3cccc4cccnc34)cc2)cc1`, the growth inhibition in experiment [1] is 57% (active); in experiment [4] it was 91% (active). The inhibition in experiment [2] was 16%; in experiment [3] it was 1%. Further, the result in experiment [5], in experiment [6], in experiment [7] and in experiment [8] was inactive.
On to `Cc1cc(C(=O)CN2C(=O)NC3(CCCc4ccccc43)C2=O)c(C)n1Cc1ccco1` (configuration not stated), for which the figures for the growth inhibition in experiment [1] and in experiment [4] were -5% and 90% (active), respectively. The inhibition in experiment [2] is 11%; in experiment [3] it was 4%. Further, the outcome in experiment [5], in experiment [6], in experiment [7] and in experiment [8] was inactive.
Regarding `Cc1ccc(NC(=O)c2ccc3ncccc3c2)cc1OC1CCN(CCC(C)C)C1` (configuration not stated), the growth inhibition in experiment [1] is 62% (active); in experiment [4], 98% (active). The inhibition is 5% in experiment [2] and -4% in experiment [3]. The result in experiment [5], in experiment [6], in experiment [7] and in experiment [8] was inactive.
`COc1cc2ccccc2cc1OCCCN1CCN(CC(c2ccc(F)cc2)N2CCN(C(C)C)CC2)CC1` (configuration not stated): the growth inhibition is 92% (active) in experiment [1] and 100% (active) in experiment [4]. Further, the inhibition in experiment [2] is 72% (active); in experiment [3], -3%. The outcome in experiment [5], in experiment [6], in experiment [7] and in experiment [8] was inactive.
In the case of `CCc1ccc(CN2CCC(CN(c3ccc(N4CCOCC4)c(F)c3)S(=O)(=O)c3ccc(C(C)(C)CC)cc3)CC2)cc1`, the growth inhibition was 94% (active) in experiment [1] and 93% (active) in experiment [4]. Also, the inhibition is 26% in experiment [2] and -5% in experiment [3]. Also, the result in experiment [5], in experiment [6], in experiment [7] and in experiment [8] was inactive.
On to `CC(C)[C@H](NC(=O)c1ccc(O)c(-c2ccc(Cl)c(Cl)c2)c1)C(=O)NCCN1CCCCC1`, for which the growth inhibition in experiment [1] was 98% (active); in experiment [4], 99% (active). Also, the figures for the inhibition in experiment [2] and in experiment [3] were -6% and -4%, respectively. Moreover, the outcome in experiment [5], in experiment [6], in experiment [7] and in experiment [8] was inactive.
With `O=C(/C=C/c1ccc(Cl)c(Cl)c1)N1CCC(CCN2CCc3[nH]c4ccccc4c3C2)CC1`, the values for the growth inhibition in experiment [1] and in experiment [4] were -1% and 96% (active), respectively. Further, the inhibition in experiment [2] is 22%; in experiment [3] it was -3%. The result in experiment [5], in experiment [6], in experiment [7] and in experiment [8] was inactive.
Turning to `COc1ccc(-c2nc(NC(=O)COc3ccc(C(C)=O)cc3)sc2C)cc1`, the growth inhibition in experiment [1] is 58% (active); in experiment [4], 98% (active). In addition, the inhibition in experiment [2] was -2%; in experiment [3] it was 2%. Further, the result in experiment [5], in experiment [6], in experiment [7] and in experiment [8] was inactive.
For `Cc1[nH]nc2cc(Nc3ccnc(Nc4ccc(CN5CCOCC5)cc4)n3)ccc12`, the figures for the growth inhibition in experiment [1] and in experiment [4] were 5% and 97% (active), respectively. The inhibition in experiment [2] was 22%; in experiment [3], -4%. Further, the outcome in experiment [5], in experiment [6], in experiment [7] and in experiment [8] was inactive.
Regarding `O=[N+]([O-])c1cccc(C=NNc2ccnc3ccc(C(F)(F)F)cc23)c1`, the results for the growth inhibition in experiment [1] and in experiment [4] were 35% and 96% (active), respectively. Further, the figures for the inhibition in experiment [2] and in experiment [3] were -6% and -2%, respectively. Besides, the outcome in experiment [5], in experiment [6], in experiment [7] and in experiment [8] was inactive.
For `CN(C)CCCNc1c2ccccc2nc2ccccc12`, the growth inhibition in experiment [1] is 4%; in experiment [4], 91% (active). For the same molecule, the results for the inhibition in experiment [2] and in experiment [3] were 31% and -3%, respectively. Besides, the result in experiment [5], in experiment [6], in experiment [7] and in experiment [8] was inactive.
For `CC(C)C[C@@H](/C=N/N1CCOC1=O)NC(=O)[C@H](CC(C)C)NC(=O)c1ccc(F)cc1`, the results for the growth inhibition in experiment [1] and in experiment [4] were 72% (active) and 85% (active), respectively. Besides, the inhibition in experiment [2] was 1%; in experiment [3], -4%. The outcome in experiment [5], in experiment [6], in experiment [7] and in experiment [8] was inactive.
As for `Fc1ccc2nc(-c3ccc(-c4ccc(CN5CCN(CCN6CCOCC6)CC5)cc4)cc3)[nH]c2c1`, the growth inhibition was 100% (active) in experiment [1] and 101% (active) in experiment [4]. Besides, the inhibition in experiment [2] is 38%; in experiment [3], -5%. Moreover, the outcome in experiment [5], in experiment [6], in experiment [7] and in experiment [8] was inactive.
With `COc1ccc(C=NNc2cc(C)nc3ccccc23)c2ccccc12`, the values for the growth inhibition in experiment [1] and in experiment [4] were 69% (active) and 99% (active), respectively. The inhibition in experiment [2] is 26%; in experiment [3] it was -1%. Moreover, the outcome in experiment [5], in experiment [6], in experiment [7] and in experiment [8] was inactive.
Regarding `COc1ccc(Nc2nccc(N3CCC(NC(=O)Nc4cc(C)ccc4C)C3)n2)cc1` (configuration not stated), the values for the growth inhibition in experiment [1] and in experiment [4] were 37% and 91% (active), respectively. For the same molecule, the inhibition in experiment [2] was 10%; in experiment [3], -8%. In addition, the result in experiment [5], in experiment [6], in experiment [7] and in experiment [8] was inactive.
